From PubChem BioAssay (EPA / NIEHS)
Active and inactive are the calls of the source. The calls were made as follows: active = hit-call score of the fitted dose curve at least 0.9, where 1 is the maximum; inactive = score below 0.9.

Key:
Details in all cases: mRNA level, 48 h; actives raise or lower the signal
[1] = read-out: Cytochrome P450 (CYP1A2), CYP1A2 (gene 1544); assay: LTEA_HepaRG_CYP1A2: Life Technologies and Expression Analysis (LTEA) Assay for Cytochrome P450 (CYP1A2) using HepaRG (AID 2283479)
In short: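 CYP1A2 transcript induction or loss, quantified by Fluidigm qRT-PCR against three housekeeping genes, was fitted bidirectionally against 0.5% DMSO controls. Human HepaRG cells received eight half-log concentrations from 100 uM over 48 h.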

[2] = read-out: cysteine-aspartic acid protease (CASP8), CASP8 (gene 841); assay: LTEA_HepaRG_CASP8: Life Technologies and Expression Analysis (LTEA) Assay for cysteine-aspartic acid protease (CASP8) using HepaRG (AID 2283480)
In short: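 CASP8 transcript measured by TaqMan qRT-PCR with ACTB/GAPDH/POLR2A normalization, after 48 h chemical exposure of HepaRG cells in serum-free induction medium. Eight concentrations, top 100 uM, half-log steps, 0.5% DMSO vehicle; fits in both directions versus DMSO.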

[3] = read-out: Cytochrome P450 (CYP2B6), CYP2B6 (gene 1555); assay: LTEA_HepaRG_CYP2B6: Life Technologies and Expression Analysis (LTEA) Assay for Cytochrome P450 (CYP2B6) using HepaRG (AID 2283481)
In short: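 HepaRG cells plated 48 h, switched to serum-free induction medium, then dosed 48 h (8 points, half-log from 100 uM, 0.5% DMSO). RNA isolated; CYP2B6 expression measured by qRT-PCR; gain or loss fitted relative to DMSO.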

[4] = read-out: Cytochrome P450 2C19 (Homo sapiens) (UniProt P33261); assay: LTEA_HepaRG_CYP2C19: Life Technologies and Expression Analysis (LTEA) Assay for CYP2C19 using HepaRG (AID 2283482)
In short: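 Transcript levels of CYP2C19 were quantified by qRT-PCR after HepaRG cells were treated for 48 hours with test chemicals up to 100 uM (eight half-log concentrations, 0.5% DMSO vehicle). Gain or loss of signal was fitted relative to DMSO.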

[5] = read-out: CYP2C9 (gene 1559); assay: LTEA_HepaRG_CYP2C9: Life Technologies and Expression Analysis (LTEA) Assay for CYP2C9 using HepaRG (AID 2283484)
In short: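 CYP2C9 transcript level, quantified by TaqMan qRT-PCR against three housekeeping genes, was fitted bidirectionally relative to 0.5% DMSO. HepaRG cultures were treated 48 h, in duplicate, at eight half-log concentrations topping at 100 uM.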

[6] = read-out: CYP2E1 (gene 1571); assay: LTEA_HepaRG_CYP2E1: Life Technologies and Expression Analysis (LTEA) Assay for CYP2E1 using HepaRG (AID 2283485)
In short: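 Assay uses 48 h exposure of HepaRG hepatic cells, eight concentrations to 100 uM. Expression of CYP2E1 is quantified by TaqMan qRT-PCR with ACTB, GAPDH and POLR2A normalization; curves fitted in both directions relative to vehicle.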

[7] = read-out: CYP4A11 (gene 1579); assay: LTEA_HepaRG_CYP4A11: Life Technologies and Expression Analysis (LTEA) Assay for CYP4A11 using HepaRG (AID 2283486)
In short: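 HepaRG, 48 h chem exposure, 8 conc (100 uM top, half-log), 0.5% DMSO vehicle; qRT-PCR readout, housekeeping-gene normalized; bidirectional curve fit vs DMSO baseline.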

[8] = read-out: Cytochrome P450 3A4 (Homo sapiens) (UniProt P08684); assay: LTEA_HepaRG_CYP3A4: Life Technologies and Expression Analysis (LTEA) Assay for CYP3A4 using HepaRG (AID 2283487)
In short: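 Differentiated HepaRG cells in serum-free induction medium exposed in duplicate for 48 h to 8 half-log concentrations up to 100 uM in 0.5% DMSO. CYP3A4 mRNA measured by qRT-PCR normalized to ACTB, GAPDH and POLR2A; bidirectional fit versus DMSO.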

[9] = read-out: DNA damage-inducible transcript 3 (DDIT3), DDIT3 (gene 1649); assay: LTEA_HepaRG_DDIT3: Life Technologies and Expression Analysis (LTEA) Assay for DNA damage-inducible transcript 3 (DDIT3) using HepaRG (AID 2283488)
In short: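 Eight-point concentration-response (100 uM highest, half-log dilutions) in HepaRG, 48 h, duplicate wells. Endpoint: qRT-PCR mRNA, normalized (ACTB, GAPDH, POLR2A), bidirectional fitting with DMSO as baseline.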

[10] = read-out: Pro-epidermal growth factor (Homo sapiens) (UniProt P01133); assay: LTEA_HepaRG_EGF: Life Technologies and Expression Analysis (LTEA) Assay for Epidermal growth factor (EGF) using HepaRG (AID 2283489)
In short: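 HepaRG, 48 h dosing, 100 uM top, half-log x8, 0.5% DMSO. Readout: TaqMan qRT-PCR (Fluidigm array), housekeeping-normalized. Gain or loss of signal fit vs DMSO.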

[11] = read-out: Early growth response protein 1 (EGR1) transcription factor, EGR1 (gene 1958); assay: LTEA_HepaRG_EGR1: Life Technologies and Expression Analysis (LTEA) Assay for Early growth response protein 1 (EGR1) transcription factor using HepaRG (AID 2283490)
In short: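 EGR1 transcript levels quantified by qRT-PCR (Fluidigm arrays) against three housekeeping genes after 48 h chemical exposure of HepaRG cells. Eight-point half-log series topping at 100 uM, 0.5% DMSO vehicle, analyzed for gain or loss.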

[12] = read-out: Ezrin (EZR), EZR (gene 7430); assay: LTEA_HepaRG_EZR: Life Technologies and Expression Analysis (LTEA) Assay for Ezrin (EZR) using HepaRG (AID 2283491)
In short: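 Differentiated human HepaRG cells, 48 h after plating, were exposed in serum-free induction medium for 48 hours to eight half-log concentrations up to 100 uM in 0.5% DMSO. EZR mRNA was measured by TaqMan qRT-PCR, normalized to ACTB, GAPDH and POLR2A, and fitted bidirectionally against DMSO.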

[13] = read-out: Cytochrome P450 3A7 (Homo sapiens) (UniProt P24462); assay: LTEA_HepaRG_CYP3A7: Life Technologies and Expression Analysis (LTEA) Assay for CYP3A7 using HepaRG (AID 2283492)
In short: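 Human HepaRG liver cells, 48 h post-plating, switched to serum-free induction medium and exposed in duplicate for 48 h. Dosing: 100 uM top, half-log dilutions, 8 points, 0.5% DMSO vehicle. Read-out: CYP3A7 mRNA, gain or loss fitted against DMSO baseline.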

[14] = read-out: CYP3A5 (gene 1577); assay: LTEA_HepaRG_CYP3A5: Life Technologies and Expression Analysis (LTEA) Assay for CYP3A5 using HepaRG (AID 2283493)
In short: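 Readout was CYP3A5 mRNA by qRT-PCR. HepaRG cultures were exposed for 48 h in serum-free induction medium to chemicals at up to 100 uM, and responses were fitted in both directions relative to DMSO vehicle.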

[15] = read-out: Fatty Acid-Binding Protein 1 (FABP1), FABP1 (gene 2168); assay: LTEA_HepaRG_FABP1: Life Technologies and Expression Analysis (LTEA) Assay for Fatty Acid-Binding Protein 1 (FABP1) using HepaRG (AID 2283494)
In short: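 FABP1 expression by TaqMan qRT-PCR, normalised to three housekeeping genes, in HepaRG cells after 48 h chemical treatment. Eight-point half-log series topping at 100 uM in 0.5% DMSO, duplicates; gain or loss fitted relative to vehicle.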

[16] = read-out: Cytochrome P450 4A22 (Homo sapiens) (UniProt Q5TCH4); assay: LTEA_HepaRG_CYP4A22: Life Technologies and Expression Analysis (LTEA) Assay for Cytochrome P450 4A22 (CYP4A22) using HepaRG (AID 2283495)
In short: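 Readout is CYP4A22 transcript induction or loss, quantified by qRT-PCR and normalized to ACTB, GAPDH and POLR2A. Human HepaRG cells receive test chemicals for 48 h at eight half-log concentrations from 100 uM in 0.5% DMSO.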

[17] = read-out: Cytochrome P450 7A1 (Homo sapiens) (UniProt P22680); assay: LTEA_HepaRG_CYP7A1: Life Technologies and Expression Analysis (LTEA) Assay for Cytochrome P450 7A1 (CYP7A1) using HepaRG (AID 2283496)
In short: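 Using 0.5% DMSO as vehicle and baseline, chemicals were tested in duplicate over an 8-point range from 100 uM on HepaRG cells for 48 h; qRT-PCR signals were normalised to ACTB, GAPDH and POLR2A.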

[18] = read-out: Glutathione S-Transferase (GSTA2), GSTA2 (gene 2939); assay: LTEA_HepaRG_GSTA2: Life Technologies and Expression Analysis (LTEA) Assay for Glutathione S-Transferase (GSTA2) using HepaRG (AID 2283497)
In short: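 GSTA2 transcript levels came from Fluidigm TaqMan qRT-PCR normalized to three housekeeping genes, fitted in both directions against DMSO. HepaRG cultures received chemicals for 48 h in serum-free induction medium (0.5% DMSO), 8 half-log concentrations up to 100 uM, duplicate.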

[19] = read-out: Glutamate-cysteine ligase catalytic (GCLC), GCLC (gene 2729); assay: LTEA_HepaRG_GCLC: Life Technologies and Expression Analysis (LTEA) Assay for Glutamate-cysteine ligase catalytic (GCLC) using HepaRG (AID 2283498)
In short: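 Expression by TaqMan qRT-PCR, normalized to three housekeeping genes (ACTB, GAPDH, POLR2A), with up- or down-regulation fitted against DMSO. HepaRG cells dosed in duplicate for 48 h with 8 half-log concentrations up to 100 uM, vehicle 0.5% DMSO.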

[20] = read-out: growth arrest and DNA damage 45 (GADD45G), GADD45G (gene 10912); assay: LTEA_HepaRG_GADD45G: Life Technologies and Expression Analysis (LTEA) Assay for growth arrest and DNA damage 45 (GADD45G) using HepaRG (AID 2283499)
In short: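 Gain or loss of GADD45G mRNA, quantified by TaqMan qRT-PCR against three housekeeping genes, is fitted in both directions relative to 0.5% DMSO. Human HepaRG cultures receive test chemical for 48 h at up to 100 uM.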

Measured: AC50

Sequence of Cytochrome P450 3A7 (Homo sapiens) (P24462 whole entry, looked up): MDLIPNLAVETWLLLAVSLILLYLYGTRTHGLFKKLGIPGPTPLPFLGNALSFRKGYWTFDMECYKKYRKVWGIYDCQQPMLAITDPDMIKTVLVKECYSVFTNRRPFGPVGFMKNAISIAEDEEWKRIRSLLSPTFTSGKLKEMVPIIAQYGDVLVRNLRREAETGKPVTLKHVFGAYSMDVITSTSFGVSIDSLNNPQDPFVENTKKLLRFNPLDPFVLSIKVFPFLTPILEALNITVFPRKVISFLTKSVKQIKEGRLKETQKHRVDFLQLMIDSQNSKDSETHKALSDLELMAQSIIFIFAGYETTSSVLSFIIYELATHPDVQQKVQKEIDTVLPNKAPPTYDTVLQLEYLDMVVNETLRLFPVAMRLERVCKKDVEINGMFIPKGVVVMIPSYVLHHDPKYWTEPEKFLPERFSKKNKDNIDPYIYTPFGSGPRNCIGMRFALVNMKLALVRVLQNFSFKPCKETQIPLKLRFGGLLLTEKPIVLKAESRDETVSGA
Sequence of Cytochrome P450 2C19 (Homo sapiens) (P33261 whole entry, looked up): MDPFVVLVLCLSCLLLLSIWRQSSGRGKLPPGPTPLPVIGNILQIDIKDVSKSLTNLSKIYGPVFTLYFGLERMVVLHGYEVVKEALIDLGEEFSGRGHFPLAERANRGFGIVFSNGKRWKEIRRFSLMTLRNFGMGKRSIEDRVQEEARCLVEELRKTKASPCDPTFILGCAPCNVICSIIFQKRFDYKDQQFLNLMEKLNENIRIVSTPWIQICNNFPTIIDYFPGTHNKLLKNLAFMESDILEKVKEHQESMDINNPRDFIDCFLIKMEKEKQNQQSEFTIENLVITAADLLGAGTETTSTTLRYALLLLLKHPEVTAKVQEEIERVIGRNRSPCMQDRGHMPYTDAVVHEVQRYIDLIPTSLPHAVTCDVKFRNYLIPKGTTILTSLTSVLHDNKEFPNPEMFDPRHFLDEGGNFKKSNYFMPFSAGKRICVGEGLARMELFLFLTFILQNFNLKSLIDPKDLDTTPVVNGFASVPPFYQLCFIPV
Sequence of Cytochrome P450 3A4 (Homo sapiens) (P08684 whole entry, looked up): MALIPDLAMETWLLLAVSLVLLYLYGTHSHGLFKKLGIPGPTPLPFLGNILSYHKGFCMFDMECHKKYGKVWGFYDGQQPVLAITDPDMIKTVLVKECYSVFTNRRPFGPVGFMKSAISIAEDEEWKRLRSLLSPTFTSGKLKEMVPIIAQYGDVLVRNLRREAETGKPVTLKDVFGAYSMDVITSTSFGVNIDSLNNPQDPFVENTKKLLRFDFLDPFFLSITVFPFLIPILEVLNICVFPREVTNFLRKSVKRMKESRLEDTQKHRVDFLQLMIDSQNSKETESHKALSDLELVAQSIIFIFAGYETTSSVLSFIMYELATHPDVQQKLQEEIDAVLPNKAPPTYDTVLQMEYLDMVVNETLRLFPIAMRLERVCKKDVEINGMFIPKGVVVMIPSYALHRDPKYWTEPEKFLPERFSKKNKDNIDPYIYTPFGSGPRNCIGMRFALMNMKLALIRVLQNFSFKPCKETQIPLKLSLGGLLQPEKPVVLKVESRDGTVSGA

NC(=O)O
inactive: all assays above

O=C(O)C(F)(F)C(F)(F)C(F)(F)C(F)(F)C(F)(F)C(F)(F)C(F)(F)C(F)(F)C(F)(F)C(F)(F)F
active: [1] 41.6 µM | [3] 47.8 µM | [5] 47.8 µM | [6] 57 µM | [7] 21.5 µM | [14] 21.4 µM | [17] 46.5 µM | [18] 47.8 µM
inactive: all other assays above

C[C@]12CCC(=O)C[C@@H]1CC[C@@H]1[C@@H]2CC[C@]2(C)[C@@H](O)CC[C@@H]12
active: [1] 65.1 µM | [4] 23.6 µM | [6] 50 µM | [7] 23.9 µM | [16] 28.8 µM
inactive: all other assays above

CCCCCCCCc1ccc(O)cc1
active: [7] 65.8 µM | [15] 71.8 µM
not listed: [10] | [16] | [17]
inactive: all other assays above

C=CC(=O)OCCCCCC(C)C
active: [1] 50 µM
inactive: all other assays above

Oc1cccc2cccnc12
active: [1] 7.72 µM
not listed: [5]
inactive: all other assays above

CC(C)(C)CC(C)(C)c1ccc(O)cc1
active: [3] 3.33 µM | [6] 26.5 µM | [7] 72.3 µM | [16] 50 µM
inactive: all other assays above

O=C(O)C(Cl)(Cl)Cl
inactive: all assays above
